TRHR PAM – qHTS for Small Molecule Agonists and Allosteric Enhancers of Human TRH Receptor: Primary Screen for Enhancers; Thyrotropin-releasing hormone receptor (Homo sapiens), P34981; TRHR cells, fluo-8 calcium fluorescence, EC20 TRH enhancement; enhancement, % at 2 µM; 360,000 tested, 0.66% active; AID 493056, 2011; in the data active = enhancement above about 30%
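Enhancer read-out: after compound pinning and an initial kinetic agonist-mode read, an EC20 of TRH (10 nM final) was injected and fluo-8 calcium signal (Ex 480/Em 530) followed at 1 s/cycle for 100 cycles in TRHR-expressing cells.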
D1 agonist – Allosteric Agonists of the Human D1 Dopamine Receptor: qHTS | D(1A) dopamine receptor (Homo sapiens), P21728 | activation, % at 2 µM | HEK293 T-REx D1 cells, calcium flux, agonist mode | 360,000 tested, 1% active
Target sequence (P21728 whole entry, looked up): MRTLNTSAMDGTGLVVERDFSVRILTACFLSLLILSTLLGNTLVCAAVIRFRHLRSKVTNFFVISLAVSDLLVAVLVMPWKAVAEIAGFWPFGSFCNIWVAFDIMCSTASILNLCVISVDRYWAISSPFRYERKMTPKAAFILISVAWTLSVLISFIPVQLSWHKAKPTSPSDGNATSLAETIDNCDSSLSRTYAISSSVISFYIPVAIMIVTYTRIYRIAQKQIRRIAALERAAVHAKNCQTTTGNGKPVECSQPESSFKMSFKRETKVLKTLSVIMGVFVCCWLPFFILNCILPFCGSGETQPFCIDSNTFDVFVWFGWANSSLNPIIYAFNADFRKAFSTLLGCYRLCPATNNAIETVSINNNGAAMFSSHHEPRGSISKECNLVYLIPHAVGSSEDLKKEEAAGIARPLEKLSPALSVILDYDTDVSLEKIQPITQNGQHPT
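Inducible HEK293 T-REx D1 cells, force-coupled to calcium signalling, were plated at 4000 cells/well with tetracycline and held overnight at 30 C. After no-wash calcium dye loading, compound-evoked calcium rise over 180 s flagged agonists.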
D1 PAM – Potentiators of Human D1 Dopamine Receptor: qHTS. HEK293 TREx D1 cells, calcium flux, dopamine EC20 potentiation. AID 504651, 2011. 360,000 tested, 0.036% active. D(1A) dopamine receptor (Homo sapiens), P21728. potentiation, % at 10 µM; in the data active = potentiation above about 30%
D1 antag – Antagonist of Human D 1 Dopamine Receptor: qHTS. D(1A) dopamine receptor (Homo sapiens), P21728. HEK293 TREx D1 cells, calcium flux, dopamine EC80; active compounds read low. activity change, negative = inhibition, % at 10 µM. 360,000 tested, 3.2% active; in the data active = activity change below about -30%
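Compound effects on dopamine-evoked calcium signalling were measured in tetracycline-induced HEK293 Trex D1 cells. Dopamine at EC80 followed a 180 s compound pre-read, and fluorescence was tracked kinetically for 180 s more.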
LDHA inh – qHTS assay for inhibitors of human lactate dehydrogenase; AID 1347041, 2019; L-lactate dehydrogenase A chain (Homo sapiens), P00338; activity change, % (values are at about 110 or 230 µM); 480,000 tested, 0.15% active; purified LDHA, NADH/diaphorase-resazurin fluorescence; active compounds read low; in the data active = activity change below about -30%
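Human LDH5 (2 nM) was incubated with 0.06 mM NADH and 0.2 mM pyruvate for 5 min at room temperature in Tris pH 7.4. Remaining NADH was coupled through diaphorase/resazurin, and resorufin fluorescence was read at 0 and 20 min.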
TRHR agonist – qHTS for Small Molecule Agonists and Allosteric Enhancers of Human TRH Receptor: Primary Screen for Agonists. TRHR cells, calcium flux fluo-8, FDSS agonist mode. Thyrotropin-releasing hormone receptor (Homo sapiens), P34981. activation, % at 2 µM. 360,000 tested, 0.18% active
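Steps: seed TRHR cells overnight; add fluo-8 no-wash Ca dye, RT 30 min–1.5 h; record 10 s baseline; pin-transfer compounds; monitor fluorescence 1 cycle/s for the agonist window. Calcium increases flag candidate agonists.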
Hits are given with their value; n = inactive; u = inconclusive; x = not tested or not shown; ! = not active in a repeat. Shown are actives, neighbours in structure and some others; about 3.6% of the full set was active somewhere. Cut-off read from the data, not from the text of the source, unless noted: active = activation above about 30%; inactive = the rest.

SMILES	TRHR PAM	D1 agonist	D1 PAM	D1 antag	LDHA inh	TRHR agonist
CCOc1ccccc1C(=O)NC1CC2CCCC(C1)N2Cc1ccc(C)cc1 (stereo not drawn)	n	n	n	-51	n	n
CC(C)c1ccccc1NC(=O)CSc1nnc(COc2ccccc2)o1	n	n	n	n	n	n
CCn1c(=O)c([N+](=O)[O-])c(NCCc2ccccc2)c2ccccc21	n	n	n	-52	n	n
O=C(CSc1nnc2ccc(-c3cccs3)nn12)N1CCN(c2ccccc2)CC1	x	x	x	x	n	x
CSc1ccc(CN(C)C(=O)c2ccc(S(=O)(=O)Nc3c(C)n(C)n(-c4ccccc4)c3=O)cc2)cc1	x	x	x	x	n	x
Cc1ccccc1CCNC(=O)Cn1ccc2cc(S(=O)(=O)N3CCCC3)ccc21	30	n	n	n	n	n
Nc1cccc2c1C(=O)NC2	x	x	x	x	n	x
Cc1cccc(C)c1OCC(=O)Nc1c(C)nn(C)c1C	n	n	n	n	n	n
COc1ccc(-c2c(C)c3ccc(OS(=O)(=O)c4ccccc4)cc3oc2=O)cc1OC	x	x	x	x	n	x
N#C/C(=C\c1ccc(-c2ccc(Br)cc2)o1)C(=O)NCCc1c[nH]c2ccccc12	n	n	n	-34	n	n
CC(Sc1nnnn1C)C(=O)Nc1ccccc1 (stereo not drawn)	n	n	n	n	n	n
COc1cccc(OCc2cc(C(=O)N(Cc3ccccc3)CC3CC3)no2)c1	n	47.5	n	n	n	n
Cc1cccc(C)c1NC(=O)C1(N(Cc2ccco2)C(=O)CC2NC(=O)NC2=O)CCCCC1 (stereo not drawn)	n	n	n	n	n	n
CC1CCN(CC(O)COCc2ccccc2)CC1 (stereo not drawn)	x	x	x	x	n	x
CN(C)C(=S)c1cc(C(C)(C)C)c(O)c(C(C)(C)C)c1	x	x	x	x	n	x
CCOc1ccc(OCc2ccc(C(=O)N3CCCC(C)C3)cc2)cc1 (stereo not drawn)	n	n	n	-30	n	n
O=C(COC(=O)c1cccc(O)c1)NC(=O)Cc1ccccc1	n	33	n	n	n	n
C=CCSc1nc(N)c(C#N)c(-c2ccc(C)cc2)c1C#N	38.4	n	n	n	n	n
CC(C)(c1ccccc1)c1ccc(OCCCN2CCNCC2)cc1	n	59	n	n	u	n
CC(C)c1ccc(/C=C(\C#N)C(=O)NC2CCCCC2)cc1	x	x	x	x	n	x
CCC(C)(C)C1CCc2c(sc(NC(=O)C(C)(C)C)c2C#N)C1 (stereo not drawn)	x	x	x	x	n	x
CCCCOc1ccc(C(=O)NNC(=O)C2C3CCC(C3)C2C(=O)O)cc1 (stereo not drawn)	n	n	n	n	n	n
COc1ccc(Cc2c3cc(OC)c(OC)cc3cc[n+]2C)cc1OC	n	n	n	n	n	n
CCOC(=O)c1ccc(Oc2c(C)oc3cc(OCC)ccc3c2=O)cc1	x	x	x	x	n	x
C=CCn1c(N)c(C(=O)NCc2ccccc2)c2nc3ccccc3nc21	x	x	x	x	n	x
SMILES	TRHR PAM	D1 agonist	D1 PAM	D1 antag	LDHA inh	TRHR agonist
Cc1cc(C)n2nc(C(=O)OC(C)C(=O)c3c(C)[nH]c4ccccc34)nc2n1 (stereo not drawn)	x	x	x	x	n	x
Cc1[nH]c(=O)[nH]c(=O)c1S(=O)(=O)Nc1ccc(Cl)c(Cl)c1	x	x	x	x	n	x
O=C(NCCc1cccc2cccnc12)N1CCC(n2cccc2)CC1	x	x	x	x	n	x
CCC(=O)N1CCc2cc(S(=O)(=O)NCCC(=O)N3CCN(c4cccc(C)c4)C(C)C3)ccc21 (stereo not drawn)	n	n	n	-40	n	n
CCc1ccccc1NC(=O)Nc1cccc(F)c1	n	n	n	-42	n	n
N#Cc1ccc(-c2ccc(OCC(=O)Nc3cccnc3)cc2)cc1	n	n	n	-45	n	n
C#CCOc1ccccc1CNC1CCN(Cc2ccccc2)CC1	n	n	n	n	-31	n
Cc1c(-c2cccc(Cl)c2)nc2ccccc2c1C(=O)NC1CCCc2ccccc21 (stereo not drawn)	x	x	x	x	n	x
CCC(C)n1nnc2cc(S(=O)(=O)N3CCC(C(=O)Nc4ccccc4OC)CC3)ccc21 (stereo not drawn)	x	x	x	x	n	x
CCOC(=O)c1cnc2ccc(C)cc2c1Nc1cccc([N+](=O)[O-])c1	x	x	x	x	n	x
CCN1C(=O)[C@H]2[C@@H](c3ccc(-c4cc(C(C)=O)cs4)cc3)N3CCC[C@@]3(C(=O)OC)[C@H]2C1=O	n	n	n	-31	n	n
CC1OC(Nc2ccc(N=Nc3ccccc3)cc2)C(O)C(O)C1O (stereo not drawn)	n	31	n	n	n	n
CC(C)(C)c1ccc(OCCNCc2ccccc2)cc1	n	43	n	n	n	n
Cc1ccc(CNC(=O)c2cnc(N(C)C)nc2)cc1	n	n	n	-41.6	n	n
CCOC(=O)C1C(=O)C=C(c2ccc(F)cc2)CC1c1ccc(C(C)C)cc1 (stereo not drawn)	x	x	x	x	n	x
Cc1c(CN2CCC(CO)(Cc3cccc(C(F)(F)F)c3)CC2)c2ccccc2n1C	n	82	n	n	n	n
O=C(Nc1ccc(F)c(F)c1F)c1ccc(-c2ccccc2)cc1	x	x	x	x	n	x
CCC(C)C(NC(=O)C1CCC(C(C)C)CC1)C(=O)O (stereo not drawn)	x	x	x	x	n	x
C=CCn1c(C)cc(C(=O)CSc2nnc3c(Cl)cc(Cl)cn23)c1C	n	n	n	n	n	n
CCCCC1CCNC1 (stereo not drawn)	x	x	x	x	n	x
Cn1cnc2c1c(=O)n(Cc1cccc(Cl)c1)c(=O)n2C	n	n	n	n	-32.4!	n
COc1cccc(CNS(=O)(=O)c2cc3[nH]c(=O)c(=O)[nH]c3cc2C)c1	31	n	n	n	n	n
COc1ccc(NC(=O)Cn2nnc(C(=O)NCCc3ccccc3)c2N)cc1	n	n	n	n	n	n
c1ccc(CCCCN2CCN=C2Nc2ccccc2)cc1	31.7	n	n	n	n	n
COC(=O)Cn1cccc1C(=O)c1ccccc1	n	n	n	n	n	n
SMILES	TRHR PAM	D1 agonist	D1 PAM	D1 antag	LDHA inh	TRHR agonist
Cc1ccc(-c2nc(CC(=O)NCCc3ccccc3F)cs2)o1	x	x	x	x	-33	x
NC(=O)CSCc1nc2ccccc2s1	37	n	n	n	n	n
COc1ccc(/C=C2\SC(=S)N(C(C)C(=O)NC3C=CS(=O)(=O)C3)C2=O)cc1 (stereo not drawn)	n	n	n	n	n	n
CCOC(=O)N1CCN(C(=O)c2oc3ccc(S(=O)(=O)N4CCOCC4)cc3c2C)CC1	34	n	n	n	n	n
COc1ccc(OCc2ccc(C(=O)NN)cc2)cc1	n	n	n	-42.4	n	n
O=C(CN1C(=O)c2cccnc2Oc2ccc(Cl)cc21)N1CCN(C2CCCCC2)CC1	x	x	x	x	n	x

Compound activity: PubChem BioAssay, National Center for Advancing Translational Sciences (NCATS)
